Results: the supplement of paper PMC11732987, “Enantioselective OTUD7B fragment discovery through chemoproteomics screening and high-throughput optimisation” (Communications Chemistry, 2025)

Columns and labels:
Test in all cases: log2 ratio of Biotin-Ahx-Ub-VS probe labelling (fragment/DMSO); higher = less target engagement (more negative = stronger competition), active = hit call of the paper (q ≤ 0.05, log2 ratio ≤ -1)
Conditions in all cases: compound concentration: 200 uM; treatment time: 3 h
USP34 = USP34 (UniProt Q70CQ2)
How it was run: (§1)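 HEK293T lysate, 495 µg per sample in Tris/CHAPS/IGEPAL buffer with protease inhibitors, was treated in triplicate with fragment at 200 µM or vehicle for 3 h and then with Biotin-Ahx-Ub-VS at 0.5 µM final for 1 h. Labelled DUBs were NeutrAvidin-enriched, digested with LysC and trypsin, and run by diaPASEF LC-MS/MS. Spectronaut label-free quantities were global-median-normalised, and values are average log2 fragment/vehicle ratios by unpaired t-test on proteins with ≥2 unique peptides.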

USP36 = biological target: T1, USP36 (UniProt Q9P275)
T1 sequence (whole entry): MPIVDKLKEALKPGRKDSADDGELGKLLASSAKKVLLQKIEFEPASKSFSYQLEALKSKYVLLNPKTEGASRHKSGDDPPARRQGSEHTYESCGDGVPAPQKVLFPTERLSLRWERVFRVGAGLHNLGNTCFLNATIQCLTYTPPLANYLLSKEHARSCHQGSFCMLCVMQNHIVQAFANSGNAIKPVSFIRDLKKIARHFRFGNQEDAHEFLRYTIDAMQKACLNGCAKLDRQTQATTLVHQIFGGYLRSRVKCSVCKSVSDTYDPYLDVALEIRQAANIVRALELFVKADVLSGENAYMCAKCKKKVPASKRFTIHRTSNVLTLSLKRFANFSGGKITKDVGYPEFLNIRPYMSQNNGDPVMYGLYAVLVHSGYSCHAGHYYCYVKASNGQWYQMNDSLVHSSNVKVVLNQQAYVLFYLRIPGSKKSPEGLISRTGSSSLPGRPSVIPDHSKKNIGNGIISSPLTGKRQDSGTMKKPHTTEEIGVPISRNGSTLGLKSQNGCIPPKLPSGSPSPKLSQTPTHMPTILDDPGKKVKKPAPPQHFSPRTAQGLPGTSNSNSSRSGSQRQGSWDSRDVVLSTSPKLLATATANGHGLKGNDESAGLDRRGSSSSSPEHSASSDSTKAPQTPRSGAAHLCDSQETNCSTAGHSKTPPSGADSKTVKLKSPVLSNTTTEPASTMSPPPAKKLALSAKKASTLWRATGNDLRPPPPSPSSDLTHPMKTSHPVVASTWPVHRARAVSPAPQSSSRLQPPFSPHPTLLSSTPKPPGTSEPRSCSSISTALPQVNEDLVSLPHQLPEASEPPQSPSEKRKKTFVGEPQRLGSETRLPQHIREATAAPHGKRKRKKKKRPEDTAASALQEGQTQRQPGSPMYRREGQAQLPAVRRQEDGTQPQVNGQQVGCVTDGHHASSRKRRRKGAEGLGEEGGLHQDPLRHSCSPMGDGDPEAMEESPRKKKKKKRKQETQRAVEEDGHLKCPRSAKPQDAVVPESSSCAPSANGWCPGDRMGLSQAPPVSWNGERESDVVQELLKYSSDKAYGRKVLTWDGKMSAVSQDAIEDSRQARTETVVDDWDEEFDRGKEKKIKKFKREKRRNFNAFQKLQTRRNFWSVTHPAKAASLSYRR
How it was run: as §1

USP38 = biological target: T2, USP38 (UniProt Q8NB14)
T2 sequence (whole entry): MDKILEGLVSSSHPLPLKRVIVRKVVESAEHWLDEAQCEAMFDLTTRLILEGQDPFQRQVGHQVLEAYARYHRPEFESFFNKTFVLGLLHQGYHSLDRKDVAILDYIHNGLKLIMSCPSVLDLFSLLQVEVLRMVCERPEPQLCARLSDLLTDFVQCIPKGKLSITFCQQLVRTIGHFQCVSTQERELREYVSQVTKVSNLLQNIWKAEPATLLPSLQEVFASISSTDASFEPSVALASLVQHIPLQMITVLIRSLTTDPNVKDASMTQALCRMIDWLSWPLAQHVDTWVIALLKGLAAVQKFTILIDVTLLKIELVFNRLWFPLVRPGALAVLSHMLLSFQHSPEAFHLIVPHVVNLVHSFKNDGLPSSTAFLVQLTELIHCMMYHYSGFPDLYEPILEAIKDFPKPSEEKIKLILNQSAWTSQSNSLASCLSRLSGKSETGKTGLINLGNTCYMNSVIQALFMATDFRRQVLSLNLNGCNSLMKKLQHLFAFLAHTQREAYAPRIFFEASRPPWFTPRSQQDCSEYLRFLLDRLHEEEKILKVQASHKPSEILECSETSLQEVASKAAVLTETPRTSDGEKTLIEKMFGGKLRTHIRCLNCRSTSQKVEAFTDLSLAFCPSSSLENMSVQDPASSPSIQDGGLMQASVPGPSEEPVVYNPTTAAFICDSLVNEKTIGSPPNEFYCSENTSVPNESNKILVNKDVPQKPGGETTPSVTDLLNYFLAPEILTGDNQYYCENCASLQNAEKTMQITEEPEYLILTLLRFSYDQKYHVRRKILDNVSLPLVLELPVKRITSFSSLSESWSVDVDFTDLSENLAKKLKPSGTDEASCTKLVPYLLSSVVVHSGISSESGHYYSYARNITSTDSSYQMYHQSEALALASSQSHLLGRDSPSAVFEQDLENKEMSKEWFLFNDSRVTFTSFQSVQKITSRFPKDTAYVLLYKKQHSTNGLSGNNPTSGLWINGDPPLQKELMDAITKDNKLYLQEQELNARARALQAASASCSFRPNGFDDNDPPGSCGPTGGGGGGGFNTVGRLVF
How it was run: as §1

USP39 = biological target: T3, USP39 (UniProt Q53GS9)
T3 sequence (whole entry): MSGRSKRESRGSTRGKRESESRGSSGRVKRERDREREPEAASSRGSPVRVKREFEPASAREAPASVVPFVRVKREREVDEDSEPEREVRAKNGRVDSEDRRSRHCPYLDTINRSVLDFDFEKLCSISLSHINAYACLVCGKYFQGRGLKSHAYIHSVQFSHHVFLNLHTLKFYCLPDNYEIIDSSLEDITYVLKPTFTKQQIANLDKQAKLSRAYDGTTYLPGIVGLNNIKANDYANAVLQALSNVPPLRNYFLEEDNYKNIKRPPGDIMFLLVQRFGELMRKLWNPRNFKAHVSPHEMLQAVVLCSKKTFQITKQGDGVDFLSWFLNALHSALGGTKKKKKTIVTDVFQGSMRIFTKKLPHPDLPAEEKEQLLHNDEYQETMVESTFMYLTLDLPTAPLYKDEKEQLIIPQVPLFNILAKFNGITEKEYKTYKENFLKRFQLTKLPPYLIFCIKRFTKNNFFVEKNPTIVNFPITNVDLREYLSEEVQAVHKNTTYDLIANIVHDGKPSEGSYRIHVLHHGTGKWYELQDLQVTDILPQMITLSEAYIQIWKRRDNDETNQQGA
How it was run: as §1

USP4 = biological target: T4, USP4 (UniProt Q13107)
T4 sequence (whole entry): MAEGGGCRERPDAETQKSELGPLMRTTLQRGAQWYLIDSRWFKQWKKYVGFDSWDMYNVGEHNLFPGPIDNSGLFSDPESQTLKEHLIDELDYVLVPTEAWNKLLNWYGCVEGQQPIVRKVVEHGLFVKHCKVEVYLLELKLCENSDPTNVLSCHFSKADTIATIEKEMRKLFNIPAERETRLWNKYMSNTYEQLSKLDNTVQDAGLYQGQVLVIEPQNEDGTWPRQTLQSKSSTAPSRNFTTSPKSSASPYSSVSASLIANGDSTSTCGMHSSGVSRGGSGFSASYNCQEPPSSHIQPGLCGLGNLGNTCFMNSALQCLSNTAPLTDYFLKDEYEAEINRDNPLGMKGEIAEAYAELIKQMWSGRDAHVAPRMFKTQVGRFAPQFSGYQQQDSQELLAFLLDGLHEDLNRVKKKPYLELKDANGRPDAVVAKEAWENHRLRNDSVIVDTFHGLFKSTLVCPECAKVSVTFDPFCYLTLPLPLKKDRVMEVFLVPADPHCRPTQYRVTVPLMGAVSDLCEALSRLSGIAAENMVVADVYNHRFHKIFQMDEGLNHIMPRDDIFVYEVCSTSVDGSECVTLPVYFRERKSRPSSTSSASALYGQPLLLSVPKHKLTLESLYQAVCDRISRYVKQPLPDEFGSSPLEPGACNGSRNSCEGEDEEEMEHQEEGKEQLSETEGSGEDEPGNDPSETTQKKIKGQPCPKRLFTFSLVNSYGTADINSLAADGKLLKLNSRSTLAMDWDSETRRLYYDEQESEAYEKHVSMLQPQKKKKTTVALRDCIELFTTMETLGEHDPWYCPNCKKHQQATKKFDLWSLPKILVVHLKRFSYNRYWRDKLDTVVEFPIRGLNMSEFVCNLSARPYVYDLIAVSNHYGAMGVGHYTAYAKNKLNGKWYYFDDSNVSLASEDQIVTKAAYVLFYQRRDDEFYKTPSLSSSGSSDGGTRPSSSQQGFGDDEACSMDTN
How it was run: as §1

Measured: log2 ratio of Biotin-Ahx-Ub-VS probe labelling

Chain of USP34 (Q70CQ2 whole entry, the tested form may be a part): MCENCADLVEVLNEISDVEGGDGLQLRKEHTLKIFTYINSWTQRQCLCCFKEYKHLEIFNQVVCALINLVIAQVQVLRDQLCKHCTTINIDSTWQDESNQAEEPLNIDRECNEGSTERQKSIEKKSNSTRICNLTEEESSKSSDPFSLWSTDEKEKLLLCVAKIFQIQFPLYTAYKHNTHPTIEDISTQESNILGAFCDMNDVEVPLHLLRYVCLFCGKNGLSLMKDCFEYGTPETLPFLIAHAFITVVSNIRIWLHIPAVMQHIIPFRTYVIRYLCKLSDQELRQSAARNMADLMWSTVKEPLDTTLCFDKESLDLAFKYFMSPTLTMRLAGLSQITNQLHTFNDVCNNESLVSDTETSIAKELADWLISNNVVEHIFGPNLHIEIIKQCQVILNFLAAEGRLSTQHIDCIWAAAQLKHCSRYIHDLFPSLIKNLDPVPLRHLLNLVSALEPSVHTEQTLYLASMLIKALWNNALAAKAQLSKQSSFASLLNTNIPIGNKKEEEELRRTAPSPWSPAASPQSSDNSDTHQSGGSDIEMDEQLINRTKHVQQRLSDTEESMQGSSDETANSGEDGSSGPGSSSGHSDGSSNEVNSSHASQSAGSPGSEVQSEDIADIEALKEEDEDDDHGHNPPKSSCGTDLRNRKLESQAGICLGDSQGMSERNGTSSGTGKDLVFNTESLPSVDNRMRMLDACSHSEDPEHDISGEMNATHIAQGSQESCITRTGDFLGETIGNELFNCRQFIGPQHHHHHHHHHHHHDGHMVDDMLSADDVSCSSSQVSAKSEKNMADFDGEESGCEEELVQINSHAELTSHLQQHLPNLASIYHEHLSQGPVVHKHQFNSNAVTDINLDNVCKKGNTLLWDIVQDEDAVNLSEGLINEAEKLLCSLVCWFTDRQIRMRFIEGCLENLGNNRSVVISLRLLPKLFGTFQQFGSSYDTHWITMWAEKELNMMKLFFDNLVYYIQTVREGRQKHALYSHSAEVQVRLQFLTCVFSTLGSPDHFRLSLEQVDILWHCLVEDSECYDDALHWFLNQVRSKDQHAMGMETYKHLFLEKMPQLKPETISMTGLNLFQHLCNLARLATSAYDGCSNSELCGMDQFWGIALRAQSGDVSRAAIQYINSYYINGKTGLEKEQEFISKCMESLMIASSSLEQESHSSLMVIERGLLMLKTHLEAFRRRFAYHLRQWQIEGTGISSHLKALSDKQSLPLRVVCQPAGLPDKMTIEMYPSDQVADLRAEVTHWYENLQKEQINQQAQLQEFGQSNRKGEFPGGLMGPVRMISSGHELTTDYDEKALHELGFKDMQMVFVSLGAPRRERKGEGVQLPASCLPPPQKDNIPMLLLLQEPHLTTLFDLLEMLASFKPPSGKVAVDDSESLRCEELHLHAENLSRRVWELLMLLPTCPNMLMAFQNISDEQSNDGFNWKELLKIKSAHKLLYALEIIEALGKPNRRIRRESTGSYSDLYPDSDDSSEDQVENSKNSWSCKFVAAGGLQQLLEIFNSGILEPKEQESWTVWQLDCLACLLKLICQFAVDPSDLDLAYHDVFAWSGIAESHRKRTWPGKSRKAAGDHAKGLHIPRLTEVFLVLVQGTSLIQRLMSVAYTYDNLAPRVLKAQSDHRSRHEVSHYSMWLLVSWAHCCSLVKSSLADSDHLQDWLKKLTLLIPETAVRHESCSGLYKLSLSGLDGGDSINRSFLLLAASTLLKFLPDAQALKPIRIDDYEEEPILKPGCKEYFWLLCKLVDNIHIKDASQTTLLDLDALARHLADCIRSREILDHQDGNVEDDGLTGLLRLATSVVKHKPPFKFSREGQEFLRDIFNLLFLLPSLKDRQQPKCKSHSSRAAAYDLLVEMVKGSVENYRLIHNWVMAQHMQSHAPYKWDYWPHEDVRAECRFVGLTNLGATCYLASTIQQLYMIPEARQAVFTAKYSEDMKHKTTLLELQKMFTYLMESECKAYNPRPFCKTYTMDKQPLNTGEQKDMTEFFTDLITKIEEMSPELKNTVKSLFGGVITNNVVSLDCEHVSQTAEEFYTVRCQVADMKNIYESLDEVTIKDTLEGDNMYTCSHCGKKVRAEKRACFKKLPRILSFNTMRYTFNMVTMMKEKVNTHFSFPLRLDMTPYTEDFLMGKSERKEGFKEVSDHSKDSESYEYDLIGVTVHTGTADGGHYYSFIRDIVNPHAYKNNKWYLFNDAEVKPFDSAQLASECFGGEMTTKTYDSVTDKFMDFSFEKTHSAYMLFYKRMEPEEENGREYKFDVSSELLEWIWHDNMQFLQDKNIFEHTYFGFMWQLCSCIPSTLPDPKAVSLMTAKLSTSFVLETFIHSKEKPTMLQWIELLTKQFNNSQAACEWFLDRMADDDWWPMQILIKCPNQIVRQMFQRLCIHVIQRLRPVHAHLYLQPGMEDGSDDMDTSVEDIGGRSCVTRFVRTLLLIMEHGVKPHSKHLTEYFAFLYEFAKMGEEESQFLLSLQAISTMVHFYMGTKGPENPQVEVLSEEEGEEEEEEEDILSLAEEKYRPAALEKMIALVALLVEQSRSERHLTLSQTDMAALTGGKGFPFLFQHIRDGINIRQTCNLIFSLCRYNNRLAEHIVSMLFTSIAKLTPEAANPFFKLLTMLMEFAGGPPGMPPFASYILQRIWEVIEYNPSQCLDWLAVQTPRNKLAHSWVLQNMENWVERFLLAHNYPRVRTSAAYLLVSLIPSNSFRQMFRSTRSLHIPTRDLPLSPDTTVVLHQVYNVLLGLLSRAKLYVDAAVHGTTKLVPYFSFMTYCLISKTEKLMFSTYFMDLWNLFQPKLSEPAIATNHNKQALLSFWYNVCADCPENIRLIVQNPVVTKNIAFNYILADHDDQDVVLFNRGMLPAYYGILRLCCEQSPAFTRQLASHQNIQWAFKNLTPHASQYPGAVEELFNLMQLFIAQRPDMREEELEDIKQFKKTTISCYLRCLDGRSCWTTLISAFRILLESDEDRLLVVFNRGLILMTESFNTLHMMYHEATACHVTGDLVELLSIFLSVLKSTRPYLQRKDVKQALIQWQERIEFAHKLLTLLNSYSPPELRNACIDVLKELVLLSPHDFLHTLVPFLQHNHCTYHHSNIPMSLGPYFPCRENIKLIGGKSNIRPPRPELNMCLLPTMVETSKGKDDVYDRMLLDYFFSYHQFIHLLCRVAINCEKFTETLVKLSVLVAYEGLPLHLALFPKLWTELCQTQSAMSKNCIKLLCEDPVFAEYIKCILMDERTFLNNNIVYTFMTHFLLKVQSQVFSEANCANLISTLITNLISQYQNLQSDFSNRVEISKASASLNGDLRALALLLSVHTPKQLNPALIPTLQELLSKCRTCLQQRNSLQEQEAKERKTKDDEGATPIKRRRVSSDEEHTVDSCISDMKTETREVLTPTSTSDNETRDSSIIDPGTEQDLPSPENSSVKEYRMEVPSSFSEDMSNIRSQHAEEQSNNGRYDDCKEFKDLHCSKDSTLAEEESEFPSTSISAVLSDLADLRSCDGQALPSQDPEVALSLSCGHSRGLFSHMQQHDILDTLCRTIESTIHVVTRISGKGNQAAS

Cc1cc(C(=O)NC2CCN(C(=O)CCl)CC2)no1
inactive: USP34 -0.22 | USP36 -0.0502 | USP38 0.122 | USP39 0.0572 | USP4 -0.111
